Records with an inconclusive call do not appear. Activity calls are given as the source filed them. The calls were made as follows: active = hit-call score of the fitted dose curve at least 0.9, where 1 is the maximum; inconclusive = response in the unintended direction; inactive = score below 0.9.
Experiments:
[1] = target: human Retinoid X Receptor beta (RXRb), RXRB (gene 6257) (UniProt P28702); assay: ATG_RXRb_TRANS: Attagene TRANS-FACTORIAL HepG2 Assay for human Retinoid X Receptor beta (RXRb) (AID 2283013)
human Retinoid X Receptor beta (RXRb), RXRB (gene 6257), sequence (P28702 whole entry, looked up, the tested form may be a part): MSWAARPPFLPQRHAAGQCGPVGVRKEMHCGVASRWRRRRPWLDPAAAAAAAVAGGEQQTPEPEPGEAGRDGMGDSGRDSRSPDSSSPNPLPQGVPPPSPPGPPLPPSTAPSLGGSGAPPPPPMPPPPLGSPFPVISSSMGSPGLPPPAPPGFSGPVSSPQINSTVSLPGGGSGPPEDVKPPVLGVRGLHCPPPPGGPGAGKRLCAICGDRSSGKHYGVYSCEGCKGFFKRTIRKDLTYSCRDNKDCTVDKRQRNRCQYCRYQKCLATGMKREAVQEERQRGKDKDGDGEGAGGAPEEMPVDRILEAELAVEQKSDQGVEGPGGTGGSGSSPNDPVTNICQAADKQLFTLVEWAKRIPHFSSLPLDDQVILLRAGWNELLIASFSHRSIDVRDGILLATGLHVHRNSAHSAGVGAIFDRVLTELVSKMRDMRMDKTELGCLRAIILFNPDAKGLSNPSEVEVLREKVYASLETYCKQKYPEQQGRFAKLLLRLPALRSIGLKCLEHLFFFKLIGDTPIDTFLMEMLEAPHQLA
In short: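 After a 24 h incubation with test chemical, transfected HepG2 cells carrying NR-Gal4 fusions and GAL4-UAS reporter transcription units yield RNA whose reporter cDNA is FAM-labelled, HpaI-cut and sized by capillary electrophoresis; increases over DMSO are scored.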

[2] = target: human Thyroid Receptor alpha (THRa1), THRA (gene 7067) (UniProt P10827); assay: ATG_THRa1_TRANS: Attagene TRANS-FACTORIAL HepG2 Assay for human Thyroid Receptor alpha (THRa1) (AID 2283014)
human Thyroid Receptor alpha (THRa1), THRA (gene 7067), sequence (P10827 whole entry, looked up, the tested form may be a part): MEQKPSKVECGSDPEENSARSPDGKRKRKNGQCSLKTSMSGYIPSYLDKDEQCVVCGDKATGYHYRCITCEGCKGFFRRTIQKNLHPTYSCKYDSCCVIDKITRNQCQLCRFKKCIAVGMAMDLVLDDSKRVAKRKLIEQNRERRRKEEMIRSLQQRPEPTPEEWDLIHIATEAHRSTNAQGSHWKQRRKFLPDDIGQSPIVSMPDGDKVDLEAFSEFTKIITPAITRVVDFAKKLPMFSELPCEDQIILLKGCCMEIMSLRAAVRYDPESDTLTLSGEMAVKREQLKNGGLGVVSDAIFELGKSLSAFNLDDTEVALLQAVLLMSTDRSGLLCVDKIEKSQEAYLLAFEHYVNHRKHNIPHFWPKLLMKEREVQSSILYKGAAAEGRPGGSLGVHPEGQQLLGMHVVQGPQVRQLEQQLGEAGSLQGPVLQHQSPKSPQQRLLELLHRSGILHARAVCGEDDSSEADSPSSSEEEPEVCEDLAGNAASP
In short: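 Reporter transcript induction, read by capillary electrophoresis of 6-FAM-labelled RT-PCR products, reflects activity of a transfected THRa1-Gal4 fusion in HepG2 liver cells. Cells were dosed for 24 h; activity was fitted in the positive direction against DMSO.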

[3] = target: human Vitamin D Receptor (VDR), VDR (gene 7421) (UniProt P11473); assay: ATG_VDR_TRANS: Attagene TRANS-FACTORIAL HepG2 Assay for human Vitamin D Receptor (VDR) (AID 2283022)
human Vitamin D Receptor (VDR), VDR (gene 7421), sequence (P11473 whole entry, looked up, the tested form may be a part): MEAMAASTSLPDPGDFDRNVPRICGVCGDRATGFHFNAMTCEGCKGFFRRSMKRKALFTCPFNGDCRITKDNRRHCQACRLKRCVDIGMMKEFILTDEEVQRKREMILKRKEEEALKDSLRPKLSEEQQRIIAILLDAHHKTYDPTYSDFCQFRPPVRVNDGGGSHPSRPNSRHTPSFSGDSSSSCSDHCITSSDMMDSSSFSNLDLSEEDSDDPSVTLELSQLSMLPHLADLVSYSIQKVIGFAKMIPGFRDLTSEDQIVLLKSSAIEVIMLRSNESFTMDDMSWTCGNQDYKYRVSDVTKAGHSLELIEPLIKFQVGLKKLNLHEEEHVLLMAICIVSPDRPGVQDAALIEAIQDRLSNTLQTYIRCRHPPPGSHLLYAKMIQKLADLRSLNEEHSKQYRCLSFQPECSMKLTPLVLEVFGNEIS
In short: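 Steps: transfect HepG2 with GAL4-UAS-driven reporter constructs; dose compounds 24 h; isolate RNA, reverse-transcribe, PCR-amplify with 6-FAM-labelled primer extension and HpaI digestion; quantify fragments by capillary electrophoresis relative to DMSO.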

`CCCC(C)CCC(C)=O` (centres undefined) was tested, and the outcome [1] was “inactive”, the outcome [2] was “inactive” and the outcome [3] was “inactive”.

For `C=CC(C)(CCC=C(C)C)OC(=O)C(C)C` (centres undefined), the AC50 [1] was 57.4 µM (active), the outcome [2] was “inactive” and the outcome [3] was “inactive”.

With `Oc1ccc(Cl)cc1Cc1cc(Cl)ccc1O` the AC50 [1] was 6.46 µM (active), the outcome [2] was “inactive” and the outcome [3] was “inactive”.

With `CCN(Cc1cccc(S(=O)(=O)O)c1)c1ccc(C(=C2C=CC(=[N+](CC)Cc3cccc(S(=O)(=O)[O-])c3)C=C2)c2ccccc2)cc1` the outcome [1] was “inactive”, the outcome [2] was “inactive” and the outcome [3] was “inactive”.

For `CC(=O)[C@@]1(O)CC[C@H]2[C@@H]3C[C@H](C)C4=CC(=O)C=C[C@]4(C)[C@@]3(F)[C@@H](O)C[C@@]21C`, the outcome [1] was “inactive”, the outcome [2] was “inactive” and the outcome [3] was “inactive”.

`O=c1cc(-c2ccccc2)oc2ccccc12` was tested, and the outcome [1] was “inactive”, the outcome [2] was “inactive” and the outcome [3] was “inactive”.

`Cc1cccc(C(=O)O)c1` was tested, and the outcome [1] was “inactive”, the outcome [2] was “inactive” and the outcome [3] was “inactive”.

With `NNC(=O)c1cccc(C(=O)NN)c1` the outcome [1] was “inactive”, the outcome [2] was “inactive” and the outcome [3] was “inactive”.

For `O=P(O)(O)Oc1ccccc1`, the outcome [1] was “inactive”, the AC50 [2] was 8.7 µM (active) and the outcome [3] was “inactive”.

With `CC(CC=O)CCCC(C)(C)O` (centres undefined) the outcome [1] was “inactive”, the outcome [2] was “inactive” and the outcome [3] was “inactive”.

With `CC1=Nc2ccc3ccccc3c2C1(C)C` the outcome [1] was “inactive”, the outcome [2] was “inactive” and the outcome [3] was “inactive”.

`O=S(=O)(Oc1ccc(Cl)cc1Cl)c1ccccc1` was tested, and the outcome [1] was “inactive”, the outcome [2] was “inactive” and the outcome [3] was “inactive”.

`Cc1ccc2oc(=O)ccc2c1` was tested, and the outcome [1] was “inactive”, the outcome [2] was “inactive” and the outcome [3] was “inactive”.

In the case of `CC(=O)c1ccc2c(c1)CCCC2`, the AC50 [1] is reported as 42.9 µM (active), the outcome [2] is reported as “inactive” and the outcome [3] is reported as “inactive”.

`O=C1CCCC1` was tested, and the outcome [1] was “inactive”, the outcome [2] was “inactive” and the outcome [3] was “inactive”.

`O=C(Nc1cccc(C(F)(F)F)c1)c1cc(Br)cc(Br)c1O` was tested, and the outcome [1] was “inactive”, the outcome [2] was “inactive” and the outcome [3] was “inactive”.

`CC(C)(C)C(=O)C=Cc1ccc(Cl)cc1` was tested, and the AC50 [1] was 24.4 µM (active), the outcome [2] was “inactive” and the outcome [3] was “inactive”.

`ON(Cc1ccccc1)Cc1ccccc1` was tested, and the outcome [1] was “inactive”, the outcome [2] was “inactive” and the outcome [3] was “inactive”.

`CC(=O)C=CC1C(C)=CCC(C)C1(C)C` (centres undefined) was tested, and the AC50 [1] was 68.5 µM (active), the outcome [2] was “inactive” and the outcome [3] was “inactive”.

`CCCCCCCCCCc1ccccc1` was tested, and the AC50 [1] was 49.1 µM (active), the outcome [2] was “inactive” and the outcome [3] was “inactive”.

`CC(C)C1=CC2=CC[C@@H]3[C@](C)(CCC[C@@]3(C)C(=O)O)[C@H]2CC1` was tested, and the outcome [1] was “inactive”, the outcome [2] was “inactive” and the outcome [3] was “inactive”.

`Cc1cc(C)c(C)c(C)c1` was tested, and the outcome [1] was “inactive”, the outcome [2] was “inactive” and the outcome [3] was “inactive”.

In the case of `CC1(C)O[C@@H]2C[C@H]3[C@@H]4C[C@H](F)C5=CC(=O)CC[C@]5(C)[C@H]4[C@@H](O)C[C@]3(C)[C@]2(C(=O)CO)O1`, the AC50 [1] is reported as 31.8 µM (active), the outcome [2] is reported as “inactive” and the outcome [3] is reported as “inactive”.

From PubChem BioAssay (EPA / NIEHS)
